Measured values reported in PubChem BioAssay (NCI).
Compounds without any hit were thinned out: in the full panel of roughly 79,000, 15% have a hit. The source made the active and inactive calls. Cut-off read from the data, not from the text of the source: active = growth inhibition above about 70%; inactive = the rest.

How the values were obtained:
[1] = NCI Yeast Anticancer Drug Screen. Data for the rad52 strain (AID 147);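 note: 0% = growth of vehicle-treated control cultures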; conditions: S. cerevisiae rad52 mutant growth inhibition, hits give high values
Outline: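 The repair-mutant yeast strain was incubated with compounds, then growth was read and inhibition derived relative to vehicle.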

[2] = NCI Yeast Anticancer Drug Screen. Data for the wt1 strain (AID 149);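 note: 0% = growth of vehicle-treated wt1 cultures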; conditions: S. cerevisiae wt1 strain (SPY 50644) growth inhibition, hits give high values
Outline: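 Vehicle-normalised growth inhibition; strain wt1; compound exposure.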

[3] = NCI Yeast Anticancer Drug Screen. Data for the rad50EPP+ strain (AID 151);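 note: 0% = growth of vehicle-treated control cultures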; conditions: S. cerevisiae rad50 mutant strain, hits give high values
Outline: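 Vehicle-normalised growth inhibition; rad50EPP+ yeast strain, altered in DNA damage repair, compound-treated.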

[4] = NCI Yeast Anticancer Drug Screen. Data for the mgt1 strain (AID 153); conditions: S. cerevisiae mgt1 mutant growth inhibition, hits give high values
Outline: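 Vehicle-normalized growth inhibition is determined in mgt1 yeast, a strain selected for a defined alteration in DNA repair or cell cycle control.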

[5] = NCI Yeast Anticancer Drug Screen. Data for the rad50 strain (AID 155);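 note: 0% = growth of vehicle-only cultures of the same strain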; conditions: S. cerevisiae rad50 strain growth inhibition, hits give high values
Outline: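 A DNA repair-deficient yeast mutant serves as the test organism; compound-induced growth inhibition is calculated against vehicle-treated cells.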

[6] = NCI Yeast Anticancer Drug Screen. Data for the mec2-1 strain (AID 157); conditions: S. cerevisiae mec2-1 strain, hits give high values
Outline: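 Mutant yeast (mec2-1) grown with compound; growth inhibition relative to vehicle control reported.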

[7] = NCI Yeast Anticancer Drug Screen. Data for the rad14 strain (AID 159);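 note: 0% = growth of vehicle-treated control cultures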; conditions: S. cerevisiae rad14 strain growth inhibition, hits give high values
Outline: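 Vehicle-treated cultures served as the baseline for growth inhibition of a DNA repair-mutant yeast strain exposed to each compound.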

[8] = NCI Yeast Anticancer Drug Screen. Data for the sgs1 mgt1 strain (AID 161);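 note: 0% = growth of cultures given vehicle only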; conditions: S. cerevisiae sgs1 mgt1 strain, hits give high values
Outline: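 Percent growth inhibition was derived by comparing compound-exposed mutant yeast with vehicle-exposed cultures. The strain carries alterations in DNA damage repair.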

[9] = NCI Yeast Anticancer Drug Screen. Data for the CLN2oe strain (AID 163);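 note: 0% = growth of vehicle-only control cultures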; conditions: S. cerevisiae CLN2oe strain, hits give high values
Outline: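 Compounds are applied to yeast harbouring a defined cell-cycle control change; reduced growth compared with vehicle-treated controls gives the value.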

[10] = NCI Yeast Anticancer Drug Screen. Data for the cln2 rad14 strain (AID 165);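 note: 0% = growth equal to vehicle treated cultures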; conditions: S. cerevisiae cln2 rad14 strain, hits give high values
Outline: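 Readout is yeast growth inhibition versus vehicle-treated controls, using a strain with cln2 and rad14 alterations exposed to compound.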

[11] = NCI Yeast Anticancer Drug Screen. Data for the bub3 strain (AID 167); conditions: S. cerevisiae bub3 mutant strain, hits give high values
Outline: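 Inhibition values come from growth of compound-treated mutant yeast normalised to vehicle-treated controls.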

[12] = NCI Yeast Anticancer Drug Screen. Data for the wt2 strain (AID 169);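 note: 0% = growth of vehicle-treated yeast cultures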; conditions: S. cerevisiae wt2 strain growth inhibition, hits give high values
Outline: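 Against vehicle-treated controls, the growth of yeast exposed to each compound was compared, and the inhibition was recorded.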

[13] = NCI Yeast Anticancer Drug Screen. Data for the sgs1 strain (AID 173);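 note: 0% = growth of vehicle-only control cultures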; conditions: S. cerevisiae sgs1 mutant, hits give high values
Outline: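 Each compound was added to cultures of the altered yeast strain. Growth was recorded, and inhibition was derived by comparison with vehicle controls.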

[14] = NCI Yeast Anticancer Drug Screen. Data for the mlh1 rad18 strain (AID 175); conditions: S. cerevisiae mlh1 rad18 strain growth inhibition, hits give high values
Outline: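 Genetically defined yeast (DNA repair-deficient) exposed to compounds; growth inhibition determined relative to vehicle.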

[15] = NCI Yeast Anticancer Drug Screen. Data for the rad18 strain (AID 177); conditions: S. cerevisiae rad18 mutant growth inhibition, hits give high values
Outline: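 Vehicle-treated cultures served as the baseline for scoring compound-induced growth inhibition in DNA-repair-mutant yeast.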

[16] = at 5.0 µM (retest, dose inferred, filed as 0.5)
[17] = at 50.0 µM (retest, dose inferred, filed as 5.0)

Measured: growth inhibition

O=C(O)c1ccccc1C(=O)OC1CCc2ccccc2C1 (stereo not drawn)
inactive: [1]; at 1.2 µM -3% | [1]; at 3.7 µM -2% | [1]; at 11.0 µM 0% | [1]; at 33.0 µM 18% | [1]; at 100.0 µM 46% | [2]; at 1.2 µM -5% | [2]; at 3.7 µM -7% | [2]; at 11.0 µM -80% | [2]; at 33.0 µM -1% | [2]; at 100.0 µM 27% | [3]; at 1.2 µM 0% | [3]; at 3.7 µM -4% | [3]; at 11.0 µM -1% | [3]; at 33.0 µM -8% | [3]; at 100.0 µM -12% | [4]; at 1.2 µM -4% | [4]; at 3.7 µM -6% | [4]; at 11.0 µM -10% | [4]; at 33.0 µM -1% | [4]; at 100.0 µM 5% | [5]; at 1.2 µM -1% | [5]; at 3.7 µM 0% | [5]; [16] -12% | [5]; at 11.0 µM 1% | [5]; at 33.0 µM 14% | [5]; [17] 17% | [5]; at 50.0 µM 26.4% | [5]; at 100.0 µM 39% | [6]; at 1.2 µM -6% | [6]; at 3.7 µM -9% | [6]; [16] -20% | [6]; at 11.0 µM -11% | [6]; at 33.0 µM 13% | [6]; [17] 26% | [6]; at 50.0 µM 50.1% | [6]; at 100.0 µM 36% | [7]; at 1.2 µM -5% | [7]; at 3.7 µM -7% | [7]; at 11.0 µM -7% | [7]; at 33.0 µM 11% | [7]; at 100.0 µM 52% | [8]; [16] 1% | [8]; [17] 45% | [8]; at 50.0 µM 50.4% | [9]; at 1.2 µM -10% | [9]; at 3.7 µM -14% | [9]; at 11.0 µM -11% | [9]; at 33.0 µM 39% | [9]; at 100.0 µM 62% | [10]; [16] -74% | [10]; [17] -12% | [10]; at 50.0 µM 58% | [11]; at 1.2 µM -9% | [11]; at 3.7 µM -10% | [11]; [16] -1% | [11]; at 11.0 µM -9% | [11]; at 33.0 µM 17% | [11]; [17] 33% | [11]; at 50.0 µM 55.8% | [11]; at 100.0 µM 53% | [12]; at 1.2 µM -4% | [12]; at 3.7 µM -6% | [12]; at 11.0 µM -9% | [12]; at 33.0 µM -2% | [12]; at 100.0 µM 25% | [13]; at 1.2 µM -4% | [13]; at 3.7 µM -4% | [13]; at 11.0 µM -3% | [13]; at 33.0 µM 14% | [13]; at 100.0 µM 45% | [14]; [16] -4% | [14]; [17] 33% | [14]; at 50.0 µM 22.7% | [15]; at 1.2 µM -2% | [15]; at 3.7 µM -1% | [15]; at 11.0 µM -1% | [15]; at 33.0 µM 6% | [15]; at 100.0 µM 31%

O=CC1(F)CC1(c1ccccc1)c1ccccc1 (stereo not drawn)
inactive: [1]; at 1.2 µM -2% | [1]; at 3.7 µM -4% | [1]; at 11.0 µM -2% | [1]; at 33.0 µM 1% | [2]; at 1.2 µM -1% | [2]; at 3.7 µM -1% | [2]; at 11.0 µM -4% | [2]; at 33.0 µM -1% | [3]; at 1.2 µM -1% | [3]; at 3.7 µM 0% | [3]; at 11.0 µM 5% | [3]; at 33.0 µM 10% | [3]; at 100.0 µM 17% | [4]; at 1.2 µM -2% | [4]; at 3.7 µM -7% | [4]; at 11.0 µM -2% | [4]; at 33.0 µM 0% | [5]; at 1.2 µM 0% | [5]; at 3.7 µM -46% | [5]; [16] -3% | [5]; at 11.0 µM 18% | [5]; at 33.0 µM 5% | [5]; [17] 17% | [5]; at 50.0 µM 27.8% | [6]; at 1.2 µM -3% | [6]; at 3.7 µM -3%
active: [1]; at 100.0 µM 81% | [2]; at 100.0 µM 73% | [4]; at 100.0 µM 87% | [5]; at 100.0 µM 94%
